According to PubChem BioAssay (NCATS):
“And” between values parts separate entries of the source, which are not always exact repeats. Identical values can stand only once. Results filed as inconclusive are left out. The source made the active and inactive calls. Calls follow the shape of the dose curve; as a rule, active = well fitted inhibition curve with a large enough effect; inconclusive = small, poorly fitted or top-dose-only effect; inactive = flat fitted curve, though single readings scatter.
% is scaled to controls: 0 for no effect and ±100 for the full control effect; potency is read from the fitted curve at half-maximal effect.

Assay: P-glycoprotein substrates identified in KB-8-5-11 adenocarcinoma cell line, qHTS therapeutic library screen (AID 1346987); also: nearly all actives have a fitted effect of over 65% in size
Details: KB-8-5-11 (P-gp overexpressing) viability, CellTiter-Glo, 72 h; series mostly up to 44.5 µM; activity change, negative = cytotoxicity: at the top concentration
Summary of the method: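 KB-8-5-11, a colchicine-selected P-gp-overexpressing KB-3-1 subline, was grown without colchicine for the assay. Cells were seeded at 500 cells/well, dosed in concentration-response and incubated 72 h at 37 degree C, 5% CO2. Viability was read by CellTiter-Glo luminescence.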
In the case of `Cc1nc2ccc(Oc3ccc(F)cc3)cc2c(=O)n1C[C@H]1CCCN(C(C)C)C1`, the “activity change, negative = cytotoxicity” value was -13.1% (inactive). With `CC1(C)[C@@H](O)CC[C@]2(C)[C@H]3CC=C4[C@@H]5C[C@](C)(C(=O)O)CC[C@]5(C)CC[C@@]4(C)[C@]3(C)CC[C@@H]12` the “activity change, negative = cytotoxicity” value was 4.73% (inactive). In the case of `COC(=O)[C@@]1(c2ccc(C)cc2)C[C@H]1CN1CCC(O)(c2ccccc2)CC1`, the “activity change, negative = cytotoxicity” value was -29.2% (inactive). For `C=C1CCC2C(C)(C)CCC[C@]2(C)[C@H]1C/C=C(\CO)C(=O)C(=O)O` (some centres not stated), the “activity change, negative = cytotoxicity” value was -9.08% (inactive). In the case of `CN1CCN(Cc2ccc(-c3cnc4[nH]cc(-c5ccc6[nH]ccc6c5)c4c3)cc2)CC1`, the Potency was 7.31 µM (active). With `Nc1nc(Nc2ccc(S(N)(=O)=O)cc2)n(C(=S)Nc2c(F)cccc2F)n1` the Potency was 1.16 µM (active). For `NC(=O)[C@H]1CCS[C@@H]2C[C@]3(CCCN3C(=O)Cc3ccc(NC(=O)COc4ccc(Cl)cc4Cl)cc3)C(=O)N12`, the Potency was 20.6 µM (active). For `Cc1cc(O)cc(O[C@@H]2O[C@H](CO)[C@@H](O)[C@H](O)[C@H]2O)c1`, the “outcome” value was “inactive”. For `C=C[C@]1(C)C[C@H](O)[C@@H]2[C@H](OC(=O)[C@@H]2C)C1/C(C)=C/O[C@@H]1O[C@H](CO)[C@@H](O)[C@H](O)[C@H]1O` (some centres not stated), the “outcome” value was “inactive [at 17.3 µM]”. In the case of `CC1(C)CCC(C)(C)c2cc(C3(c4ccc(C(=O)O)cc4)OCCO3)ccc21`, the “activity change, negative = cytotoxicity” value was 9.62% (inactive). In the case of `CN1CCN(c2ccc(C(=O)Nc3n[nH]c4ccc(Cc5cc(F)cc(F)c5)cc34)c(NC3CCOCC3)c2)CC1`, the Potency was 16.4 µM (active) and 13 µM (active). In the case of `C[C@]12C[C@@H](O)[C@@H]3C[C@@]1(O[C@@H]1O[C@H](CO)[C@@H](O)[C@H](O)[C@H]1O)[C@]3(COC(=O)c1ccccc1)C(=O)O2`, the “outcome” value was “inactive [at 17.3 µM]”. With `CC1(C)CC[C@]2(C(=O)O[C@@H]3O[C@H](CO)[C@@H](O)[C@H](O)[C@H]3O)CC[C@]3(C)C(=CCC4[C@@]5(C)CC[C@H](O[C@@H]6O[C@H](C(=O)O)[C@@H](O)[C@H](O)[C@H]6O)C(C)(C)C5CC[C@]43C)C2C1` (some centres not stated) the outcome was “inactive [at 9.29 µM]”. With `CC1(CCOC2OC(CO)C(O)C(O)C2O)CCC23OC2(C1)C(O)CC1C(C)(C(=O)O)CCCC13C` (configuration not stated) the “outcome” value was “inactive [at 17.3 µM]”. In the case of `CC(=O)NC1C(OC(C)(C)C2CCC3(C)C=C(C4CCC5C4(C)CC(O)C4OC(C(C)(C)O)CCC45C)CCC3O2)OC(CO)C(O)C1O` (configuration not stated), the “activity change, negative = cytotoxicity” value was 3.65% [at 17.3 µM] (inactive). In the case of `CCN1CCN(Cc2ccc(NC(=O)c3ccc(C)c(/C=C/c4cnc5[nH]ccc5c4OC)c3)cc2C(F)(F)F)CC1`, the Potency was 23.1 µM (active). In the case of `Cc1cc(C)c(Nc2ccnc(Nc3ccc(C#N)cc3)n2)c(C)c1`, the Potency was 9.2 µM (active). With `CN(C)CCCCC(=O)Nc1ccc(NC(=S)NC(=O)c2ccc(C(C)(C)C)cc2)cc1` the Potency was 13 µM (active). For `C#CCN(Cc1cc2c(=O)n(C)c(CN3CCN(C)CC3)nc2cc1Cl)c1ccc(C(=O)NCc2cccnc2)cc1`, the Potency was 0.259 µM (active). With `C=C(CCC1=C(C)[C@H]2[C@H](CC3[C@@H]4CC=C5C[C@@H](O)C[C@@H](O)[C@]5(C)C4[C@H](O)C[C@@]32C)O1)CO[C@@H]1O[C@H](CO)[C@@H](O)[C@H](O)[C@H]1O` (some centres not stated) the Potency was 1.53 µM (active). With `COC(=O)N(C)c1c(N)nc(-c2nn(Cc3ccccc3F)c3ncccc23)nc1N` the “activity change, negative = cytotoxicity” value was 6.37% (inactive). In the case of `O=C(CSc1nc2c(c(=O)n1-c1ccccc1)SCC2)Nc1ccc(-c2ccccc2)cn1`, the Potency was 0.082 µM (active). With `Cc1[nH]c2ccccc2c1C1=C(NCCc2ccc(F)cc2)C(=O)N(C)C1=O` the Potency was 16.4 µM (active). For `COC(=O)C[C@H]1[C@]2(C)C3=C(C)[C@H](c4ccoc4)C[C@H]3O[C@@H]2[C@H](OC(C)=O)C2[C@](C)(C(=O)OC)C=CC(=O)[C@@]21C` (some centres not stated), the “activity change, negative = cytotoxicity” value was -13.2% [at 17.3 µM] (inactive). With `COc1ccc(CNC(=O)c2sc3nc(C)cc(C)c3c2N)cc1` the “activity change, negative = cytotoxicity” value was -21.7% (inactive). In the case of `C[C@@H]1O[C@@H](O[C@H]2[C@H](O)[C@@H](O)[C@H](O[C@H]3[C@H](O[C@H]4CC[C@@]5(C)C(=CC[C@@H]6C5CC[C@]5(C)[C@@H]7[C@H](C[C@@H]65)O[C@]5(CC[C@@](C)(CO[C@@H]6O[C@H](CO)[C@@H](O)[C@H](O)[C@H]6O)O5)[C@H]7C)C4)O[C@H](CO)[C@@H](O)[C@@H]3O)O[C@@H]2CO)[C@H](O)[C@H](O)[C@H]1O` (some centres not stated), the activity change, negative = cytotoxicity was 4.84% [at 9.29 µM] (inactive). For `O=C(/C=C/c1ccc(O)cc1)N[C@@H](Cc1ccc(O)cc1)C(=O)O`, the “outcome” value was “inactive”.
